In PubChem BioAssay AID1893 (NMMLSC, 2009) one finds percent response data, which are given here for 93 compounds.

Each structure is given as a SMILES string. In all, about 5,900 compounds went through this assay and about 120 (2%) were called active. A selection follows. A number with no mark means an inactive call. Cut-off read from the data, not from the text of the source: active = percent response mostly above about 71% (no sharp cut-off); inactive = mostly below about 38%.

The assay has as its system MEKK2 (MAP3K2) mutant PB1 domain binding MEK5, human. Briefly: mutant MEKK2 PB1-MEK5 binding signal retest – biochemical, single concentration, multiplex bead flow cytometry, confirmation (AID 1893).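 Note: higher means compound restores mutant binding toward wildtype level.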 Conditions: Alexa488-MEK5 binding to MEKK2 mutant, at 10 µM, active compounds read high.
As for `CN(C)CCCN(C(=O)COc1ccccc1)c1nc2c(Cl)cccc2s1`, the percent response is 18%.

In the case of `c1ccc2c(c1)C(=NC1CCCCC1)NC2=NC1CCCCC1`, the percent response is 18%.

Consider `O=C(NCCCN1CCCCCC1)C1CC(=O)N(C2CCCC2)C1` (stereo not drawn), for which the percent response was -29%.

As for `COc1cccc(/C=N\NC(=O)C2=NNC(=O)C2C)c1O` (stereo not drawn), the percent response is 1%.

With `COc1ccccc1CC(=O)Nc1ccc([N+](=O)[O-])cc1OC`, the percent response is 0%.

For `O=C(O)/C=C\C(=O)Nc1ccc(OCc2ccccc2)cc1`, the percent response was -4%.

`CSCC[C@H](NC(=O)CCCn1nnc2ccccc2c1=O)C(=O)O`: the percent response was 1%.

With `CCc1nnc(NC(=O)c2sc3nc(C)cc(COC)c3c2N)s1`, the percent response was 7%.

Consider `Cc1ccc(C)c(CN2CCC(CNC(=O)Nc3ccc(C)c(F)c3)CC2)c1`, for which the percent response was 20%.

As to `O=C1NCC(=O)N(Cc2ccccc2)/C1=C/c1ccccc1`, the percent response is -16%.

Consider `Clc1ccc(-c2nnc(SCc3nc4ccccc4s3)o2)cc1`, for which the percent response is -4%.

For the compound `CCOC(=O)N1CCN(CC(=O)n2c(C)c(C)c3ccccc32)CC1`, the percent response was -3%.

For the compound `COCCN1C=C2C(=O)C(C)(OC(=O)C3CCCC3)C(=O)C=C2C=C1c1ccsc1` (stereo not drawn), the percent response was -2%.

As for `CCCn1c(=N)n(CC(=O)c2ccc(Cl)c(Cl)c2)c2ccccc21`, the percent response was 33%.

As to `CC(C)CC(=O)NC(=S)Nc1cc(C(=O)O)ccc1Cl`, the percent response is -1%.

On to `Cc1c(S(=O)(=O)NCc2ccccc2)c(=O)n(C)c(=O)n1C`, for which the percent response was 2%.

For `Cc1ccc(C(=O)N/C(=C/c2ccco2)C(=O)NCCc2c[nH]c3ccccc23)cc1C`, the percent response is -4%.

For the compound `Cc1c(-c2ccccc2)cn2c1-c1ccc(C)n1CC2`, the percent response was 0%.

Take `CCCN(CCC)c1nc2c(C)cccn2c(=O)c1/C=C1/SC(=S)N(Cc2ccco2)C1=O`: the percent response is -17%.

For the compound `O=C(O)c1cccnc1NC1CCCC1`, the percent response is 13%.

Turning to `CCCc1nnc(SCC(=O)N2C(C)CCCC2C)n1CC` (stereo not drawn), the percent response is 10%.

For the compound `C/C=C/c1ccc(OCCCCN2CCC(C)CC2)c(OC)c1`, the percent response is 4%.

Consider `CNC(C)C#Cc1ccc2sc3cc(OC)c(OC)cc3c(=O)c2c1` (stereo not drawn), for which the percent response was 16%.

As to `Cc1cc(C(=O)OCC(=O)N2c3ccccc3NC(=O)C2(C)C)c(C)n1-c1ccccc1`, the percent response is 1%.

With `Cc1ccc(NC(=O)COc2ccc(-n3ccnc3)cc2)cc1Cl`, the percent response was 21%.

Consider `Cc1ccc(C(=O)NC(=S)Nc2ccc3[nH]c(=O)[nH]c3c2)cc1C`, for which the percent response is 4%.

Turning to `O=C1Nc2ccc(Br)cc2/C1=N/N=C/C1=C(N2CCOCC2)C(=C\c2ccccc2)/CC1`, the percent response was -20%.

As for `C#CCOCCOCCOCCNc1nc(N2CCN(C(=O)[C@H](CCCCN)n3cc([C@@H](N)C(C)CC)nn3)CC2)nc(N2CCN(C(=O)[C@H](Cc3ccc(O)cc3)n3cc([C@@H](N)C(C)CC)nn3)CC2)n1` (stereo partly drawn), the percent response is 52%.

In the case of `COc1ccc(S(=O)(=O)Nc2ccc3oc(C)c(C(C)=O)c3c2)cc1`, the percent response is -3%.

As to `O=C(Cc1cccs1)N/N=C/c1ccc(OCc2ccccc2)cc1`, the percent response was 3%.

In the case of `N#C/C(=C\C1=C(N2CCOCC2)C(=C\c2ccccc2)/CC1)C(=O)Nc1ccccc1F`, the percent response is -38%.

In the case of `Cc1cc(C)nc(-n2ncc3c2CC(c2ccc(C(C)C)cc2)CC3=O)n1` (stereo not drawn), the percent response is 0%.

On to `Cc1ccc(Nc2nc(CSc3nnc(-c4ccncc4)n3-c3ccccc3C)cs2)cc1`, for which the percent response was 1%.

Regarding `COc1ccc(N2CCN(Cc3nnc(-c4ccccc4)o3)CC2)cc1`, the percent response was -5%.

Regarding `Cc1nc(N=C(N)N)nc2c(C)cccc12`, the percent response was 10%.

Turning to `Cn1c(=NC(=O)CSCC(=O)N2CCOCC2)sc2ccccc21`, the percent response is -15%.

As to `Cc1cc(C)c(NC(=O)C[N+](C)(C)CC(O)COc2cccc3ccccc23)c(C)c1` (stereo not drawn), the percent response is 35%.

Regarding `CCCCn1c(SCC(=O)NCCc2ccc(OC)c(OC)c2)nc2c1c(=O)n(C)c(=O)n2C`, the percent response is 0%.

As to `CCOc1cc(C(=O)OCC(=O)Nc2cccc(C)c2)ccc1OCC(=O)N1CCOCC1`, the percent response was 0%.

Regarding `COc1ccccc1N1CCN(CCCCOc2ccc(F)cc2)CC1`, the percent response is 0%.

In the case of `Cc1ccc(S(=O)(=O)NC(=O)N2CCCC(C)(C)C2)cc1`, the percent response was -1%.

Consider `O=C(O)c1cc(Cl)c(Cl)cc1C(=O)Nc1cccc2ncccc12`, for which the percent response was -2%.

For `COc1ccc(-c2[nH]ncc2CN(C)Cc2c(C)n[nH]c2C)c(OC)c1`, the percent response was 11%.

Regarding `CCN1CCN(c2nc(Nc3cc(OC)ccc3OC)nc(Nc3cc(OC)ccc3OC)n2)CC1`, the percent response is 25%.

As for `C=CCn1c(=S)sc2c(=O)[nH]c(C)nc21`, the percent response is 1%.

As for `O=C(NC1CCN(Cc2ccccc2)CC1)c1cc(Br)c(Br)[nH]1`, the percent response is 18%.

`CC(=O)Nc1ccc(-c2nc3ccccc3o2)cc1`: the percent response was -2%.

With `Cc1c(C#N)c2ncn(CC#N)c(=O)c2n1-c1ccccc1`, the percent response is -7%.

`O=C(NCC1CCCCC1)c1cc(S(=O)(=O)N2CCCCC2)ccc1N1CCOCC1`: the percent response was -16%.

On to `COc1cc(/C=C2\SC(=S)N(Nc3ncc(C(F)(F)F)cc3Cl)C2=O)cc(OC)c1OC`, for which the percent response was -10%.

For `O=C(NCc1ccccc1Cl)NC(=O)c1csc([N+](=O)[O-])c1`, the percent response is 1%.

`CC(=O)N1CCN(S(=O)(=O)c2ccc(C)c([N+](=O)[O-])c2)C1C(C)C` (stereo not drawn): the percent response is -1%.

For the compound `CCOc1ccc(S(=O)(=O)N(CC(=O)O)c2ccccc2)cc1`, the percent response was 1%.

For the compound `COC(=O)C1=NN(c2ccccc2)C2C(=O)N(c3ccccc3OC)C(=O)C12` (stereo not drawn), the percent response is -1%.

Consider `Cn1c2ccccc2c(=O)c2c(=O)n(Cc3ccco3)c(COc3ccccc3)nc21`, for which the percent response was -6%.

On to `CN(C)CCCN(C(=O)c1ccc(S(=O)(=O)N2CCCc3ccccc32)cc1)c1nc2ccc(F)cc2s1`, for which the percent response is 53%.

For `CCOC(=O)c1cc2occc2n1CC(=O)N1CCN(C(=O)c2ccco2)CC1`, the percent response was -10%.

For the compound `COc1ccc(C(=O)NCC(=O)N/N=C/c2ccc([N+](=O)[O-])o2)cc1OC`, the percent response is -10%.

For the compound `COc1ccc(SC[C@H](Cc2ccccc2)N2CCN(CCc3ccccc3)CCC2=O)cc1`, the percent response was 16%.

`O=C(O)CCCC(=O)Nc1ccc(Oc2cccc(C(F)(F)F)c2)nc1`: the percent response was 4%.

Regarding `O=C(O)CC(Cc1ccccc1)C(=O)Nc1ccc([N+](=O)[O-])cc1` (stereo not drawn), the percent response is -3%.

`O=c1[nH]c(=S)[nH]c2[nH]c(=S)[nH]c12`: the percent response was -2%.

For `COC(=O)c1c(NC(=O)COc2ccc(Cl)cc2Cl)sc2c1CC(C)(C)NC2(C)C`, the percent response is 36%.

With `Cc1cccc(CN2CCC(CNC(=O)Nc3ccc(F)c(Cl)c3)CC2)c1`, the percent response is 8%.

With `CC(C)(C)NC(=O)c1cccc(NC(=O)Cc2ccc(Br)cc2)c1`, the percent response was 1%.

Turning to `Cn1c(SCc2nc3ccccc3s2)nnc1-c1ccc2c(c1)OCO2`, the percent response was 0%.

Turning to `COc1cc(CC(=O)N/N=C/c2ccccc2)c([N+](=O)[O-])cc1OC`, the percent response was 4%.

With `CCOC(=O)c1cc2c(nc1NC(=S)Nc1ccccc1)CC(C)(CC)OC2` (stereo not drawn), the percent response is -4%.

In the case of `O=C(Cc1cccc2ccccc12)Nc1ccc2oc(-c3ccccc3)nc2c1`, the percent response was 10%.

Turning to `N=C1/C(=C/c2cccn2-c2cccc([N+](=O)[O-])c2)C(=O)N=C2SC=CN12`, the percent response is -6%.

Regarding `CC(C)c1ccc(C(=O)NCCCc2ccccc2)cc1`, the percent response is -5%.

`CC1CN(C(=O)c2ccccc2NS(=O)(=O)c2cccc([N+](=O)[O-])c2)CC(C)O1` (stereo not drawn): the percent response was 0%.

`CCCCNC(=O)N1CCCC(N(C)CCc2ccc(OC)c(OC)c2)C1` (stereo not drawn): the percent response is -2%.

For `O=C(CN1C(=O)c2cccnc2Oc2ccc(Cl)cc21)Nc1ccc(F)cc1`, the percent response is 1%.

Consider `CCN(CC)C(=O)CC(c1ccc2c(c1)OCO2)c1c(OC)cc(OC)c2c(-c3ccccc3)cc(=O)oc12` (stereo not drawn), for which the percent response was -4%.

In the case of `Cc1ccccc1CCN(CC(=O)NC1CCCCC1)C(=O)c1csnn1`, the percent response was -24%.

With `COc1cccc(OC)c1C(=O)Nc1ccc(Cc2ccncc2)cc1`, the percent response was -2%.

For the compound `CCN(CC)CCOCCOc1ccc(Cl)c2ccccc12`, the percent response is 22%.

Turning to `COCC(C)NC(=O)COc1nncc2ccccc12` (stereo not drawn), the percent response was -7%.

Turning to `O=C(/C=C/Nc1ccccc1)c1cnc(-c2ccccc2)s1`, the percent response is 7%.

Regarding `COc1ccccc1OCCNCC(O)COc1cccc2[nH]c3ccccc3c12` (stereo not drawn), the percent response is 34%.

Consider `CCOC(=O)/C(C#N)=C/c1ccc(OCC(=O)Nc2ccccc2)c(OC)c1`, for which the percent response is 1%.

`O=c1c(/C=N/O)coc2ccc(Cl)cc12`: the percent response is -2%.

With `FC(F)(F)c1cccc(N/N=C/c2ccccc2)c1`, the percent response was 28%.

Turning to `C=CCn1c(P(C)(=O)O)nc2ccccc21`, the percent response is -4%.

For the compound `O=C(OCC1O[C@@H](OC(=O)c2cc(O)c(O)c(O)c2)[C@@H](OC(=O)c2cc(O)c(O)c(O)c2)[C@@H](OC(=O)c2cc(O)c(O)c(O)c2)[C@@H]1OC(=O)c1cc(O)c(O)c(O)c1)c1cc(O)c(O)c(O)c1` (stereo partly drawn), the percent response was -34%.

With `CCN(CC)CCCNC(=O)c1ccc2c(=O)n(Cc3ccc4c(c3)OCO4)c(=S)[nH]c2c1`, the percent response is 7%.

For the compound `N=c1c2c(-c3ccccc3)c(-c3ccccc3)n(Cc3ccccc3)c2ncn1CCCO`, the percent response was 21%.

Consider `CCN(CC)CCC(c1ccc2c(c1)OCO2)c1c(OC)cc(OC)c2c(-c3ccccc3)cc(=O)oc12` (stereo not drawn), for which the percent response is 28%.

`Cc1no[n+]([O-])c1COc1ccccc1/C=C1\NC(=S)NC1=O`: the percent response was -5%.

`CN(C)CC(O)COc1ccc(C(C)(C)c2ccc(OCC(O)CN(C)C)cc2)cc1` (stereo not drawn): the percent response was 48%.

As for `Cc1cccc(OCCNC(=O)CSc2ccc(C(F)(F)F)cc2[N+](=O)[O-])c1`, the percent response is 2%.

`COc1cccc(/C(C)=N/Nc2ncc(Cl)cc2Cl)c1`: the percent response was -3%.
